Bioassay records from PubChem BioAssay.
Rows were chosen to be rich in hits. Some 0.8% of all compounds tested hit in one or more screens of this group.
FEN1 inh – human FEN1 inhibition; AID 588795; P39748; 390,000 tested, 0.35% active; Recombinant FEN1 flap cleavage, fluorescence, 15 min; Potency, µM (titrated, usually from 114 µM), without a hit: at the top dose activity change, negative = inhibition, actives largely listed as inhibitors; note: potency is the fitted concentration of half-maximal effect; nearly all actives have a fitted effect of over 65% in size
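Compounds are tested as a concentration series against 10 nM FEN1; after a 15 min room-temperature preincubation, 50 nM substrate starts cleavage, with plate reads at 0 and 15 min. Normalized responses are fitted by a Hill equation.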
Tb PFK inh – T. brucei PFK enzyme inhibition. 330,000 tested, 0.17% active. T. brucei PFK, ADP-Glo luminescence. O15648. Potency, µM (doses to about 57.5 µM), without a hit: top-dose activity, negative = inhibition, hits mostly inhibitors. AID 485367;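 note: potency is the fitted concentration of half-maximal effect; 0% = uninhibited 1x PFK enzyme wells and -100% = no-enzyme wells; nearly all actives have a fitted effect of over 60% in size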
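1.25 nM PFK with 0.5 mM F6P and 0.1 mM ATP in 0.1 M TEA pH 8.0, 5 mM MgCl2, incubated 45 min at room temperature; ADP measured by ADP-Glo luminescence; compounds titrated up to 57 uM.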
PGK inhibitor – inhibitors of T. brucei phosphoglycerate kinase | PGK/GAPDH coupled, Kinase-Glo luminescence, 60 min | Potency, µM (top dose mostly 57.5 µM), without a hit: at the top dose activity change, negative = inhibition, most hits filed as inhibitors | 380,000 tested, 0.043% active | AID 602233; note: potency is the fitted concentration of half-maximal effect; nearly all actives have a fitted effect of over 60% in size
Target sequence (P07378 whole entry, looked up): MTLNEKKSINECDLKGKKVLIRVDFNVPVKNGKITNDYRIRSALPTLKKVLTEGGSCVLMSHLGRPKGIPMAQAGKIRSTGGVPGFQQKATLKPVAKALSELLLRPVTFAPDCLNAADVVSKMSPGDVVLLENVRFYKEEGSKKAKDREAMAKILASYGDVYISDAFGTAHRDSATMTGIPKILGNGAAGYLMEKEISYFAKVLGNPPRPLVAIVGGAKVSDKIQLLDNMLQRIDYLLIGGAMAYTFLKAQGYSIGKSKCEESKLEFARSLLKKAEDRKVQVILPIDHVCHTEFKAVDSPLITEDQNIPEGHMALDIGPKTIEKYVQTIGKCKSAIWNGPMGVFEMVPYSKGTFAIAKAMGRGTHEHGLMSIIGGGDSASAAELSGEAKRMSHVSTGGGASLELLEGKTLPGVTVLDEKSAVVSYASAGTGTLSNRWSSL
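Recombinant glycosomal PGK reaction used 1,3-bisphosphoglycerate generated in-well by GAPDH (100nM final) in 100mM TEA pH 7.6, 5mM MgCl2, 0.01% Tween-20. After 60 minutes at room temperature, ATP was read by Kinase-Glo Plus luminescence end-point.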
TDP1 inh – inhibitors of human tyrosyl-DNA phosphodiesterase TDP1. Q9NUW8. recombinant TDP1, AlphaScreen DNA substrate cleavage. Potency, µM (titrated, usually from 130 µM), inactives show top-dose activity change, negative = inhibition, actives largely listed as inhibitors. 350,000 tested, 0.28% active; note: potency is the fitted concentration of half-maximal effect; nearly all actives have a fitted effect of over 40% in size
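Here, a 5' biotin and 3' phosphotyrosine-FITC DNA oligonucleotide reports Tdp1 activity: intact substrate bridges AlphaScreen beads, while cleavage leaves a 3' phosphate and drops signal. All incubations at room temperature.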
APE1 inh-1 – inhibitors of human APE1 endonuclease | P27695 | recombinant APE1, TAMRA/BHQ-2 abasic DNA cleavage fluorescence | Potency, µM (doses to about 65.8 µM), inactives show top-dose activity change, negative = inhibition, hits mostly inhibitors | 350,000 tested, 0.35% active | AID 2517;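 note: potency is the fitted concentration of half-maximal effect; plate controls were vehicle for no effect and reference inhibitor for full effect; nearly all actives have a fitted effect of over 55% in size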
Target sequence (P27695 whole entry, looked up): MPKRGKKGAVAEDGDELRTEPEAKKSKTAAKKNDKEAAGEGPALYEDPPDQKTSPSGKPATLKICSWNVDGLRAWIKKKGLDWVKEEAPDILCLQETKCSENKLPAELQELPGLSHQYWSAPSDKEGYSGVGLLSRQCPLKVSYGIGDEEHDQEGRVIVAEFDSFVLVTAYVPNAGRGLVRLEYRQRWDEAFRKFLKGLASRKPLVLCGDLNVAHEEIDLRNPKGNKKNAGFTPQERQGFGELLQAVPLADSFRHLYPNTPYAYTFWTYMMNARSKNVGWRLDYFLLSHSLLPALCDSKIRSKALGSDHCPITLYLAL
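Substrate: short duplex with […] THF abasic site, 5'-TAMRA and 3'-BHQ-2, 50 nM final. APE1 at 0.75 nM, preincubated 15 min RT with compound. Fluorescence increase from first to third read measured activity.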
PI4K2A inh – blocks human PI4K2A kinase activity; AID 1346378; 420,000 tested, 0.13% active; purified PI4K2A, ADP-Glo luminescence, 1 h; stronger effect = lower value; activity change, negative = inhibition, % at 76.9 µM; Q9BTU6; in the data active = activity change below about -50%; inconclusive = mostly about -30% to -49%;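 note: -100% = wells without enzyme as full effect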
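PI4K2A activity was measured by ADP-Glo luminescence: enzyme (4 ug/mL stock) and phosphatidylinositol (1.2 mM stock) in Tris pH 7.5/MgCl2/EGTA/Triton X-100 buffer were reacted with ATP (300 microM stock) for one hour at ambient temperature.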
DNA dye displace – DNA dye displacement counter-screen activity; shares compounds with APE1 inh-1; DNA fluorescent dye displacement counterscreen, fluorescence; Potency, µM (doses to about 28.5 µM), for the others: at the highest dose activity change, negative = inhibition, most hits filed as inhibitors; 480 tested, 7% active; AID 2564;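 note: loss of thiazole orange fluorescence as the dye is displaced from duplex DNA; potency is the fitted concentration of half-maximal effect; 0% = ThO with dsDNA and no compound and -100% = ThO without dsDNA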
EndoIV counter – blocks E. coli endonuclease IV DNA cleavage; shares compounds with APE1 inh-1; 560 tested, 4% active; E. coli Endo IV, fluorogenic AP-site DNA cleavage; Potency, µM (top dose mostly 27.1 µM), without a hit: top-dose activity change, negative = inhibition, actives largely listed as inhibitors;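 note: potency is the fitted concentration of half-maximal effect; plate controls were uninhibited enzyme wells for no effect and no enzyme buffer wells for full effect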
APE1 inh-2 – confirmation of inhibitors of human APE1 endonuclease. Potency, µM (series often up to 57.1 µM), without a hit: top-dose activity change, negative = inhibition, most hits filed as inhibitors. purified APE1, fluorogenic abasic-site DNA cleavage. 750 tested, 44% active. AID 2572. shares compounds with APE1 inh-1; note: potency is the fitted concentration of half-maximal effect; nearly all actives have a fitted effect of over 30% in size
APE1 FP – compounds that displace a DNA probe from human APE1. 480 tested, 7% active. shares compounds with APE1 inh-1. Potency, µM (doses to about 28.5 µM), inactives show at the top dose activity, negative = inhibition, most hits filed as inhibitors. AID 2573. APE1 binding to TAMRA-labelled double-stranded DNA, fluorescence polarization displacement; note: potency is the fitted concentration of half-maximal effect
The depositor's hits bear a star; i = inactive; u = inconclusive; x = no result shown; ! = not active in a repeat; [ ] = remark or other dose. Unless noted, calls come from the whole dose curve; as a rule, active = well fitted curve in the direction sought with a large enough effect; inconclusive = small, poorly fitted or top-dose-only effect, or another doubt; inactive = no such curve, though single readings can be large; an effect the other way counts as inactive or inconclusive. Unless noted, % is set by controls: 0 for no effect and ±100 for the full control effect.

SMILES	FEN1 inh	Tb PFK inh	PGK inhibitor	TDP1 inh	APE1 inh-1	PI4K2A inh	EndoIV counter	APE1 inh-2	others
Clc1ccccc1-c1nc(NCc2cccs2)c2ccccc2n1	x	x	x	x	7.94µM*	x	-87.2%[57.1 µM]	15.8µM*	DNA dye displace=u;APE1 FP=38.4%[57.1 µM]
O=[N+]([O-])c1cc(-c2ccccc2)cc([N+](=O)[O-])c1O	-13.9%	x	-2.0%	x	x	-4.0	x	x
O=C(CSc1nnnn1-c1ccccc1)NC(=O)NCc1ccco1	-7.5%	-7.6%	-3.4%	-2.0%	28.2µM*	-8.5	3.7%	u	DNA dye displace=u;APE1 FP=u
Cc1ccc(NC(=O)CSc2nc(NS(=O)(=O)c3ccccc3)cc(=O)[nH]2)cc1	79.4µM*	u	u	28.2µM*	u	u	x	-38.1%
COc1cc(Cl)c(C)cc1NC(=O)C(OC(=O)CNC(=O)c1ccccc1)c1ccccc1 (configuration not stated)	x	x	x	-2.0%	x	x	x	x
COc1cc2c(cc1OC)[C@@H](c1ccccc1)CN(C)CC2	x	x	x	x	-1.6%	x	x	x
CCOc1ccccc1-n1nnnc1SCC(=O)NC(=O)NCc1ccco1	7.4%	u	-10.7%	1.0%	28.2µM*	-12.5	-4.9%	u	DNA dye displace=u;APE1 FP=u
O=C(O)c1ccc(COc2ccccc2/C=C2/NC(=O)N(c3cccc(Cl)c3)C2=O)cc1	56.2µM*	0.5%	-8.1%	25.1µM*	u	2.5	x	15.8µM*
Cc1ccc(S(=O)(=O)Nc2csc(C)c2C(=O)O)cc1	-0.5%	-0.5%	-20.5%	x	11.2µM*	-15.1	-0.5%	u	DNA dye displace=-7.1%;APE1 FP=u
COc1cc(NC(=O)C(OC(=O)CNC(=O)c2ccccc2)c2ccccc2)cc(OC)c1 (configuration not stated)	x	x	x	0.2%	x	x	x	x
COc1ccc(CNC(=O)Nc2ccc(C)c(C)c2)cc1	-8.2%	-4.5%	x	10.3%	-6.1%	-5.4	x	x
OC(CN1C=CCc2ccccc21)c1ccc(Cl)cc1Cl (configuration not stated)	-3.9%	x	x	x	x	x	x	x
CCOC(=O)N1CCN(C(=O)c2c(O)c3cccc4c3n(c2=O)CC4)CC1	-1.2%	6.4%	2.7%	2.1%	39.8µM*	-1.4	2.0%	-10.1%[24.4 µM]	DNA dye displace=-14.3%;APE1 FP=-0.7%
NC(=O)N[C@@H](CCC(=O)O)C(=O)O	x	x	x	x	x	-1.0	x	x
O=C1CCc2cc(Cl)c(S(=O)(=O)Nc3ccc(Cl)c(Cl)c3)cc2N1	x	x	x	1.2%	x	x	x	x
Cc1ccc2ccccc2[n+]1[O-]	2.8%	x	x	x	x	x	x	x
O=C(NN=C1c2ccccc2-c2ccccc21)c1ccccc1	-2.5%	u	5.1%	20µM*	12.6µM*	1.7	x	-28.0%
O=C(CSC1CC(=O)N(CC(c2ccccc2)c2ccccc2)C1=O)Nc1ccc(Cl)cc1 (configuration not stated)	-21.9%	4.0%	1.7%	-1.9%	u	-2.4	u	u	DNA dye displace=48.4%;APE1 FP=12.9%
OC[C@H]1O[C@@H](n2cnc3c(=S)nc[nH]c32)[C@H](O)[C@@H]1O	x	x	x	x	x	-3.7	x	x
CN1CCc2cc3c(c4c2[C@H]1[C@H](O)c1ccccc1-4)OCO3	39.8µM*	-4.9%	-9.2%	7.9%	u	-5.5	8.91µM*	11.2µM*	DNA dye displace=4.47µM*;APE1 FP=12.6µM*
Cc1ccc(N=C2NC(=O)/C(=C/C=C/c3ccco3)S2)cc1	50.1µM*	-20.0%	-14.1%	-5.6%	17.8µM*	u	u	u	DNA dye displace=12.6µM*;APE1 FP=-0.8%
CC(C)(C)OC(=O)Cc1nnc(-c2nc3ccccc3[nH]2)o1	x	x	x	-11.6%	x	x	x	x
COc1cccc(C2c3c(ncn(-c4ccccc4Br)c3=N)Oc3ccc4ccccc4c32)c1 (configuration not stated)	x	x	x	3.1%	x	x	x	x
OCCN(Cc1ccccc1)Cc1cccc(Cl)c1Cl	-13.7%	-11.7%	4.0%	15.8µM*	-5.7%	-2.5	x	u
N#Cc1nc(Nc2ccccc2)nc(NC2CCCCC2)n1	x	x	x	6.8%	35.5µM*	x	16.6%[57.1 µM]	-2.5%	DNA dye displace=-6.2%[57.1 µM];APE1 FP=u
CC1(CC(=O)N/N=C/c2cc([N+](=O)[O-])c(O)cc2O)OCCO1	-31.6%	-12.2%	-13.3%	u	14.1µM*	0.5	-3.6%	12.6µM*	DNA dye displace=u;APE1 FP=u
O=C(O)c1cc2cc(F)ccc2[nH]1	2.2%	0.4%	-7.5%	89.1µM*!	-3.2%	2.1	x	u
COc1ccc(CNC(=O)Nc2cc(C)cc(C)c2)cc1	-3.2%	-1.9%	i	2.4%	-44.7%	-2.4	5.2%	-5.2%[24.4 µM]	DNA dye displace=-1.2%;APE1 FP=3.3%
COc1ccc(N=C2NC(=O)/C(=C/c3ccco3)S2)cc1	-5.5%	1.0%	-5.5%	0.6%	0.3%	-10.3	x	x
